# Values joined by “and” are separate entries in the source; they are usually repeats but may differ in a detail not shown here. Equal entries are not always repeated. More than one record can exist for a structure, and the calls need not agree. Active and inactive are the calls of the source. Unless noted, no rule for the calls is given here. Starred links: 1 amine or outer side, 2 acyl side, 3 side chain; linkers in the order of their positions; H or OH if unused. Positions of bridges follow the written chain, without caps; N, C: chain ends. Non-standard residues stand in square brackets, D forms with d. Residues, ends and D or L forms follow the SMILES beside them. Chains are numbered I, II in the order given. Actinocin(9to1) = Cc1c2oc3c(C)ccc(C(=O)[*:1])c3nc-2c(C(=O)[*:2])c(N)c1=O; NMeV = CN[C@H](C(=O)O)C(C)C; Sar = CNCC(=O)O
# Legend:
# [1] = liver-stage malaria parasite growth inhibition, primary screen, cell-based, HepG2, luciferase luminescence, HepG2 viability (AID 624349; in the data active = parasite load remaining mostly below about 12%, no sharp cut-off; inactive = mostly above about 10%;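 also: 100% = mean of DMSO negative control wells on the same plate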); conditions: P. berghei liver stage in HepG2, luciferase luminescence, concentration not given here; parasite load remaining: stronger effect = lower value; viability: measured here: HepG2 viability without parasites
# [2] = Cy5 fluorescence interference with SSB-bound oligo, artefact control for HCV NS3 helicase inhibitor project, biochemical, NIH Clinical Collection, E. coli SSB (AID 743268)
# [3] = test system: Hepatitis C virus NS3 helicase; assay: HCV NS3 helicase inhibitors, primary screen, biochemical, fluorescence polarization, NIH Clinical Collection (AID 743270); conditions: NS3 helicase binding to Cy5-dT15 DNA, stronger effect = higher value, concentration not given here
# [4] = molecular target: Single-stranded DNA-binding protein (Escherichia coli (strain K12)) (UniProt P0AGE0); assay: E. coli SSB displacement from DNA, counter-screen for HCV NS3 helicase inhibitor project, biochemical, fluorescence polarization, NIH Clinical Collection (AID 743271; in the data active = inhibition above about 28%); conditions: stronger effect = higher value, concentration not given here
# [5] = fluorescence interference in NS3h assay format, artefact control for HCV NS3 helicase inhibitor project, biochemical, NIH Clinical Collection (AID 743272); conditions: fluorescence interference counterscreen, stronger effect = lower value;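 also: HCV NS3 helicase with a Cy5 labelled single stranded DNA probe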
# [6] = test system: Neuropilin-2 / VEGF-C interaction (human); assay: inhibitors of NRP2–VEGF-C binding, biochemical, microplate binding format, z-score (AID 743281); conditions: microplate NRP2/VEGF-C binding assay; stronger effect = lower value
# [7] = stimulators of nuclear beta-catenin in C2C12, primary screen, imaging, WNT3A-conditioned medium, mouse C2C12, NPC library (AID 1117326; in the data active = nuclear beta-catenin stimulation mostly above about 4.2%, no sharp cut-off; inactive = mostly below about 10%); conditions: stronger effect = higher value
Compound,parasite load remaining [1],viability [1],fluorescence ratio [2],inhibition [3],inhibition [4],fluorescence ratio [5],outcome [6],nuclear beta-catenin stimulation ([7]; at 10 µM),"nuclear beta-catenin stimulation ([7]; stimulation, at 2 µM) [%]",z-score [6]
CN(CCCN1c2ccccc2CCc2ccccc21)CC(=O)c1ccc(Cl)cc1,66.2% (inactive),68.6%,0.86 (inactive),7.52% (inactive),2.98% (inactive),1.21 (active),inactive,1.2% (inactive),-1.4,
CC[N+](C)(CC)CCOC(=O)C(O)(c1ccccc1)C1CCCCC1 (stereo unspecified),65.2% (inactive),67.2%,0.93 (inactive),-3.71% (inactive),-1.18% (inactive),0.89 (inactive),,-1% (inactive),3.2,-0.249 (inactive)
CN1[C@@H]2CC[C@H]1CC(OC(=O)c1c[nH]c3ccccc13)C2 (stereo partly specified),118% (inactive) and 21.9% (inactive),102% and 67.5%,1.02 (inactive),-3.56% (inactive),-3.95% (inactive),0.9 (inactive),,1.1% (inactive),1.6,-0.714 (inactive)
OCCOCCN1CCN(C2=Nc3ccccc3Sc3ccccc32)CC1,49.4% (inactive) and 94% (inactive) and 56.9% (inactive),95.1% and 77.7% and 206%,1.02 (inactive),1.98% (inactive),1.44% (inactive),0.95 (inactive),,3.8% (inactive),2.1,0.105 (inactive)
CN(C/C=C/C#CC(C)(C)C)Cc1cccc2ccccc12,40.7% (inactive) and 65.8% (inactive) and 43.2% (inactive),99.2% and 68.9% and 104%,1.06 (inactive),1.19% (inactive),4.52% (inactive),1 (inactive),,5.3% (inactive),2.6,0.0743 (inactive)
Nc1nc(N)nc(-c2cc(Cl)ccc2Cl)n1,141% (inactive) and 22.8% (inactive),129% and 67.5%,1.05 (inactive),-1.19% (inactive),2.21% (inactive),1.02 (inactive),,0.6% (inactive),0.3,0.00875 (inactive)
COc1cc(OC)c(C(=O)CCCN2CCCC2)c(OC)c1,144% (inactive) and 82.2% (inactive) and 102% (inactive),95.2% and 73.3% and 68.5%,1.02 (inactive),-3.56% (inactive),-3.95% (inactive),0.97 (inactive),,1.1% (inactive),0.3,-0.505 (inactive)
"Cc1c2oc3c(C)ccc(C(=O)N[C@@H]4C(=O)N[C@H](C(C)C)C(=O)N5CCC[C@H]5C(=O)N(C)CC(=O)N(C)[C@@H](C(C)C)C(=O)O[C@@H]4C)c3nc-2c(C(=O)N[C@@H]2C(=O)N[C@H](C(C)C)C(=O)N3CCC[C@H]3C(=O)N(C)CC(=O)N(C)[C@@H](C(C)C)C(=O)O[C@@H]2C)c(N)c1=O (I: T[dV]P[Sar][NMeV] / II: T[dV]P[Sar][NMeV]; ester I:1-I:C, II:1-II:C; linker I:N-II:N via Actinocin(9to1))",-0.02% (inactive),31.5%,0.91 (inactive),1.53% (inactive),2.76% (inactive),0.93 (inactive),,92.5% (active),109,-4.03 (active)
CNS(=O)(=O)Cc1ccc2[nH]cc(CCN(C)C)c2c1,108% (inactive) and 29.1% (inactive),93.1% and 65.5%,1.05 (inactive),5.94% (inactive),6.06% (inactive),1.03 (inactive),,0.9% (inactive),0.4,0.0332 (inactive)
CCCN[C@H]1CCc2nc(N)sc2C1,115% (inactive) and 91.5% (inactive) and 28.8% (inactive),75% and 71% and 70.5%,1.02 (inactive),-0.4% (inactive),-1.64% (inactive) and 0.67% (inactive),0.97 (inactive) and 1 (inactive),,0.9% (inactive),0.5,-0.903 (inactive) and 0.751 (inactive)
OCc1cccnc1,56.9% (inactive),66.4%,0.93 (inactive),-1.09% (inactive),-1.18% (inactive),0.87 (inactive),,0.5% (inactive),1,-0.624 (inactive)
COC(=O)C1=C(C)NC(C)=C(C(=O)O[C@@H]2CCCN(Cc3ccccc3)C2)[C@@H]1c1cccc([N+](=O)[O-])c1,10.8% (inactive),55.9%,0.96 (inactive),3.56% (inactive),5.29% (inactive),0.94 (inactive),,8.2% (inactive),5.8,1.67 (inactive)
O=C1CC2(CCCC2)CC(=O)N1CCNCC1COc2ccccc2O1 (stereo unspecified),46.8% (inactive),69.1%,0.98 (inactive),-8.95% (inactive),-4.33% (inactive),0.98 (inactive),,0.9% (inactive),0.6,0.317 (inactive)
CCOC(=O)C1=C(C)NC(C)=C(C(=O)OCC)C1c1ccccc1/C=C/C(=O)OC(C)(C)C,-0.13% (active) and 24.4% (inactive),74.1% and 104%,0.9 (inactive),3.28% (inactive),3.54% (inactive),0.9 (inactive),,3% (inactive),1.2,-0.248 (inactive)
Nc1nc2c(ncn2CCC(CO)CO)c(=O)[nH]1,89.5% (inactive) and 22.2% (inactive),82.6% and 70.5%,1.05 (inactive),2.77% (inactive),-1.64% (inactive),1.01 (inactive),inactive,0.5% (inactive),1.8,
CC1CCN(CCCC(=O)c2ccc(F)cc2)CC1,55.3% (inactive),68.6%,1 (inactive),-3.71% (inactive),1.97% (inactive),0.99 (inactive),,1.8% (inactive),0.7,1.36 (inactive)
CC(C)(C)C(O)/C=C/c1ccc2c(c1)OCO2 (stereo unspecified),76% (inactive),68%,0.94 (inactive),-4.59% (inactive),-2.76% (inactive),0.88 (inactive),,0% (inactive),1.5,-0.389 (inactive)
COc1cc(C)nc(-n2nc(C)cc2OC)n1,32% (inactive) and 118% (inactive) and 64.4% (inactive),46.8% and 89.6% and 75.3%,0.95 (inactive),-0.22% (inactive),5.91% (inactive),0.88 (inactive),,-1.3% (inactive),-0.3,-0.659 (inactive)
CCN(CC)CC1CCCCN1CC(=O)N1c2ccccc2C(=O)Nc2cccnc21 (stereo unspecified),84.2% (inactive),71.2%,1.04 (inactive),-2.77% (inactive),-2.41% (inactive),1.04 (inactive),,6.3% (inactive),1.6,-0.131 (inactive)
NC1CCN(c2nc3c(cc2F)c(=O)c(C(=O)O)cn3-c2ccc(F)cc2F)C1 (stereo unspecified),96.2% (inactive) and 26.3% (inactive),82.6% and 76%,0.97 (inactive),-5.15% (inactive),9.91% (inactive),0.98 (inactive),,1% (inactive),0.1,-1.29 (inactive)
Cc1nc2n(c(=O)c1CCN1CCC(c3noc4cc(F)ccc34)CC1)CCCC2,83.8% (inactive) and 28.6% (inactive) and 49.1% (inactive),76.9% and 60.3% and 97.5%,1.05 (inactive),3.56% (inactive),2.21% (inactive),1.02 (inactive),,4.2% (inactive),4.4,-1.5 (inactive)
CN(C)CC/C=C1/c2ccccc2COc2ccc(CC(=O)O)cc21,66.3% (inactive) and 36.6% (inactive),81.2% and 101%,0.96 (inactive),-6.33% (inactive),-3.54% (inactive),0.94 (inactive),,-0.9% (inactive),0.1,-0.65 (inactive)
CC(C)(C#N)c1cc(Cn2cncn2)cc(C(C)(C)C#N)c1,73.5% (inactive) and 47.4% (inactive),67.1% and 158%,0.93 (inactive),-0.22% (inactive),1.18% (inactive),0.92 (inactive),,0.3% (inactive),1.7,1.38 (inactive)
Nc1ccc(O)c(C(=O)O)c1,86.6% (inactive) and 106% (inactive) and 16.7% (inactive),71.9% and 101% and 72%,0.94 (inactive),3.56% (inactive),2.21% (inactive),0.94 (inactive),,2% (inactive),0.6,-0.236 (inactive)
COc1cc(C)c(Cc2cnc(N)nc2N)cc1OC,28% (inactive),73.1%,1.02 (inactive),1.98% (inactive),2.21% (inactive),0.95 (inactive),,-0.5% (inactive),0.4,-0.323 (inactive)
CCc1oc2ccccc2c1C(=O)c1cc(Br)c(O)c(Br)c1,,118% and 76% and 66.9%,0.92 (inactive),-2.84% (inactive),9.06% (inactive),0.93 (inactive),,5.3% (inactive),4.6,0.212 (inactive)
CC1(C)S[C@@H]2[C@H](N=CN3CCCCCC3)C(=O)N2[C@H]1C(=O)O,101% (inactive),79.6%,1.06 (inactive),-1.98% (inactive),-4.72% (inactive),1.04 (inactive),,0.4% (inactive),0.8,-0.418 (inactive)
Cc1ccnc2c1NC(=O)c1cccnc1N2C1CC1,79.8% (inactive),69.1%,1.05 (inactive),1.98% (inactive),-5.49% (inactive),1 (inactive),,0% (inactive),1.8,-1.18 (inactive)

# — PubChem BioAssay
